{"source": "the supplement of paper PMC3334620", "note": "In all, about 33,000 sequences were measured (“E-score (-0.5 to 0.5)”: median about -0.053, highest 2% from about 0.37 on). What follows is part of a selection rich in the highest values, with near analogues and random picks from the rest.", "data": [{"biological_target": "Hap1 (UniProt P0CE41)", "sequence (P0CE41 whole entry, the tested form may be a part)": "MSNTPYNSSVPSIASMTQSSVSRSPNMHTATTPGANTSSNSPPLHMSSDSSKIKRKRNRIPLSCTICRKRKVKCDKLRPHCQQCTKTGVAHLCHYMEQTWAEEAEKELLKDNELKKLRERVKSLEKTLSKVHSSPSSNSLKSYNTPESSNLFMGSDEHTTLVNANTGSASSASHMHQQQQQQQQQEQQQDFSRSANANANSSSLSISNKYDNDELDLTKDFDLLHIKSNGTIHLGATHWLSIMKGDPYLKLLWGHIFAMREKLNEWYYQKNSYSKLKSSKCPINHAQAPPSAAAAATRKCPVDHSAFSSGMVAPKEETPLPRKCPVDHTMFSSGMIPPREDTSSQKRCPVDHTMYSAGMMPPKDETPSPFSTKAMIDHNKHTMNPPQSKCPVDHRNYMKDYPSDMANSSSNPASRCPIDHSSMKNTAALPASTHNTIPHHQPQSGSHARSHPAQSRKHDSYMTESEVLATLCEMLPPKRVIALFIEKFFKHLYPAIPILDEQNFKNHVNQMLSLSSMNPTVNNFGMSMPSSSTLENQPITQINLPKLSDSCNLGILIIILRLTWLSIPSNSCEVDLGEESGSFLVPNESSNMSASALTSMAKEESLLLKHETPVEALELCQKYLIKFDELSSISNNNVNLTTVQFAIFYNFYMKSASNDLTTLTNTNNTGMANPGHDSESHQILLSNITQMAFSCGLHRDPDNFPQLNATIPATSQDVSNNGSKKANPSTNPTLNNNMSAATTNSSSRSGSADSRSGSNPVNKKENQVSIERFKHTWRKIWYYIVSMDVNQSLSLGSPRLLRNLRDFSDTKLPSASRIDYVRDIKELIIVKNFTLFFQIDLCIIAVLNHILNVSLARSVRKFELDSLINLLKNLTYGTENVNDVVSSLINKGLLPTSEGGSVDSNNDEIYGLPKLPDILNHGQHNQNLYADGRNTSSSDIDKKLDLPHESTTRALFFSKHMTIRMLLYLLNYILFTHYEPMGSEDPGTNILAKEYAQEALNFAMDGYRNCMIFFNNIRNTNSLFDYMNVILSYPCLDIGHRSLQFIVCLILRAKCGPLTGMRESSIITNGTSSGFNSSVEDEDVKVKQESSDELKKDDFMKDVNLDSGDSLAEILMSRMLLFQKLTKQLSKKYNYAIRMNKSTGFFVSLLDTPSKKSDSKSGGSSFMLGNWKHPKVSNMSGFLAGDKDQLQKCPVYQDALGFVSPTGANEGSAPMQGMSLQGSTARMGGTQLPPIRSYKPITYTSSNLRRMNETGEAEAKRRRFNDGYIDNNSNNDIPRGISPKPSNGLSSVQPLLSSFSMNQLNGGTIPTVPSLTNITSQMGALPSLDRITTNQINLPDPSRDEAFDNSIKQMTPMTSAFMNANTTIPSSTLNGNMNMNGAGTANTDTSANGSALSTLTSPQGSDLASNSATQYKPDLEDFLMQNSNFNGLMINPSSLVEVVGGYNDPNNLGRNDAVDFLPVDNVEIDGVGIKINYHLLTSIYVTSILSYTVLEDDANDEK", "assay": "PBM E-score (8-mer binding enrichment) (E-score (-0.5 to 0.5)); higher = stronger / more preferred TF binding", "conditions": "protein concentration: 200 nM; construct: GST-DNA-binding domain", "procedure": "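Universal 'all 10-mer' protein binding microarrays (Agilent AMADID 015681) probed with GST-tagged S. cerevisiae TFs (full-length or DBD) made by in vitro transcription/translation (PURExpress), about 100-200 nM. Bound TF was detected with fluorescent anti-GST. Each ungapped 8-mer (which stands for itself and its reverse complement) is scored by the PBM enrichment score (E-score), a modified Wilcoxon-Mann-Whitney statistic from -0.5 to +0.5, computed with the Universal PBM Analysis Suite. Scale: above 0.35 generally sequence-specific binding.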", "values": [{"sequence": "ATCCGGAG", "PBM E-score": 0.424}, {"sequence": "CCCGAAAC", "PBM E-score": 0.208}, {"sequence": "GACAGAGC", "PBM E-score": -0.162}, {"sequence": "AAGCCCGC", "PBM E-score": 0.337}, {"sequence": "CGTGGTCC", "PBM E-score": -0.0363}, {"sequence": "AGACTGAT", "PBM E-score": -0.159}, {"sequence": "GCGGGCCC", "PBM E-score": 0.216}, {"sequence": "CGGAGTAA", "PBM E-score": 0.37}, {"sequence": "GGATAAAA", "PBM E-score": 0.261}, {"sequence": "CCGGAACA", "PBM E-score": 0.376}, {"sequence": "AATTCGAG", "PBM E-score": -0.267}, {"sequence": "CGCCGATA", "PBM E-score": 0.426}, {"sequence": "CGCGTAAA", "PBM E-score": 0.188}, {"sequence": "CCGGGCGA", "PBM E-score": 0.376}, {"sequence": "CCTCCGGA", "PBM E-score": 0.418}, {"sequence": "CCCGACCG", "PBM E-score": 0.379}, {"sequence": "CGCGGATC", "PBM E-score": 0.172}, {"sequence": "GGTCCAAA", "PBM E-score": 0.0135}, {"sequence": "CCTATCAA", "PBM E-score": -0.119}, {"sequence": "AAGAAGGA", "PBM E-score": -0.21}, {"sequence": "AACGGGGG", "PBM E-score": 0.158}, {"sequence": "AGATCGGC", "PBM E-score": 0.267}, {"sequence": "CGTCCAAG", "PBM E-score": -0.111}, {"sequence": "CGGACGTC", "PBM E-score": 0.258}, {"sequence": "AACGAAGG", "PBM E-score": -0.308}, {"sequence": "CGGTCTGA", "PBM E-score": 0.205}, {"sequence": "ACCCCCGG", "PBM E-score": 0.368}, {"sequence": "ATTCGGCA", "PBM E-score": 0.224}, {"sequence": "ATCGGGGG", "PBM E-score": 0.349}, {"sequence": "ACTCCTGG", "PBM E-score": -0.171}, {"sequence": "CACGGACA", "PBM E-score": 0.312}, {"sequence": "GCGAAAAC", "PBM E-score": -0.0632}, {"sequence": "ACCCGAAT", "PBM E-score": 0.314}, {"sequence": "ACGGGCCA", "PBM E-score": 0.226}, {"sequence": "CATCTATC", "PBM E-score": -0.00973}, {"sequence": "CCGTCTGA", "PBM E-score": -0.0177}, {"sequence": "GACACGTA", "PBM E-score": -0.194}, {"sequence": "CCGGGCCC", "PBM E-score": 0.369}, {"sequence": "ATCCGAGC", "PBM E-score": 0.356}, {"sequence": "TTGCGCAA", "PBM E-score": -0.00107}, {"sequence": "GATCCGGA", "PBM E-score": 0.395}, {"sequence": "GCTTGACA", "PBM E-score": -0.139}, {"sequence": "ATATCTCC", "PBM E-score": 0.437}, {"sequence": "CACCGGTC", "PBM E-score": 0.227}, {"sequence": "CTTTCGTA", "PBM E-score": -0.158}, {"sequence": "CACCACAA", "PBM E-score": -0.117}, {"sequence": "ATCCCCTG", "PBM E-score": -0.324}, {"sequence": "ACTCGGCG", "PBM E-score": 0.259}, {"sequence": "ATCTCGGA", "PBM E-score": 0.385}, {"sequence": "AGGAGGAA", "PBM E-score": -0.218}, {"sequence": "AAATCCAG", "PBM E-score": 0.0422}, {"sequence": "ATGGTTTG", "PBM E-score": 0.0601}, {"sequence": "CAACCGGA", "PBM E-score": 0.316}, {"sequence": "ACTTCTAG", "PBM E-score": -0.146}, {"sequence": "GCTCGATA", "PBM E-score": 0.0192}, {"sequence": "AGGAGAAG", "PBM E-score": -0.149}, {"sequence": "AGAGTTAC", "PBM E-score": -0.312}, {"sequence": "CCGGGGTA", "PBM E-score": 0.301}, {"sequence": "AACCGATA", "PBM E-score": 0.421}, {"sequence": "AATTCGGA", "PBM E-score": 0.414}, {"sequence": "CGGATGTA", "PBM E-score": 0.427}, {"sequence": "ATCCTCGA", "PBM E-score": -0.107}, {"sequence": "CCCTACTC", "PBM E-score": -0.0316}, {"sequence": "AAACCCCG", "PBM E-score": 0.438}, {"sequence": "ACCGCAAT", "PBM E-score": 0.239}, {"sequence": "CGGATTAG", "PBM E-score": 0.305}, {"sequence": "CCTCCGAG", "PBM E-score": 0.335}, {"sequence": "CCGGAAAG", "PBM E-score": 0.307}, {"sequence": "GGTCCTAC", "PBM E-score": -0.0458}, {"sequence": "CTCCGACA", "PBM E-score": 0.291}, {"sequence": "CCGGAGTC", "PBM E-score": 0.356}, {"sequence": "ACGCTTGG", "PBM E-score": -0.193}, {"sequence": "ACGTCCAA", "PBM E-score": -0.0855}, {"sequence": "AGGGAACG", "PBM E-score": -0.0997}, {"sequence": "AAGAAAGC", "PBM E-score": -0.113}, {"sequence": "GCACTGGA", "PBM E-score": -0.275}, {"sequence": "ACAAGGCA", "PBM E-score": -0.133}, {"sequence": "CCATGGCC", "PBM E-score": -0.0324}, {"sequence": "ACCGGAAA", "PBM E-score": 0.417}, {"sequence": "GCAACTTA", "PBM E-score": 0.0419}, {"sequence": "CCGGCAAA", "PBM E-score": 0.387}, {"sequence": "AAAGCCCT", "PBM E-score": -0.0264}, {"sequence": "CAGCTATG", "PBM E-score": -0.287}, {"sequence": "ATCCGATG", "PBM E-score": 0.277}, {"sequence": "AGCCGATG", "PBM E-score": 0.233}, {"sequence": "CGTTTTAG", "PBM E-score": -0.114}, {"sequence": "CCGTTATC", "PBM E-score": 0.385}, {"sequence": "CGGATAAC", "PBM E-score": 0.359}, {"sequence": "CGCGGACA", "PBM E-score": 0.335}, {"sequence": "ATTTCCAG", "PBM E-score": 0.129}, {"sequence": "CGCGACTA", "PBM E-score": 0.197}, {"sequence": "AGTACGGG", "PBM E-score": -0.028}, {"sequence": "AGCTTTGG", "PBM E-score": -0.135}, {"sequence": "ATGGGAGA", "PBM E-score": -0.315}, {"sequence": "CCGATAAG", "PBM E-score": 0.431}, {"sequence": "ATCGGTAA", "PBM E-score": 0.31}, {"sequence": "GGCAGGAC", "PBM E-score": 0.0548}, {"sequence": "ATCGGACA", "PBM E-score": 0.394}, {"sequence": "CTAACAGA", "PBM E-score": -0.101}, {"sequence": "GGGACGGA", "PBM E-score": 0.227}, {"sequence": "TATGGTCA", "PBM E-score": -0.303}, {"sequence": "CACGCCGA", "PBM E-score": 0.169}, {"sequence": "AAGATGGG", "PBM E-score": -0.126}, {"sequence": "ATCTGCGC", "PBM E-score": 0.00257}, {"sequence": "CAACTGGG", "PBM E-score": -0.122}, {"sequence": "AACCGGCA", "PBM E-score": 0.158}, {"sequence": "TACCGGAA", "PBM E-score": 0.442}, {"sequence": "CCCGGAAA", "PBM E-score": 0.411}, {"sequence": "AGATATCG", "PBM E-score": 0.315}, {"sequence": "CTGCACTA", "PBM E-score": 0.0173}, {"sequence": "GTCCTACA", "PBM E-score": 0.145}, {"sequence": "GACACAGA", "PBM E-score": 0.0169}, {"sequence": "ACGATACA", "PBM E-score": -0.216}, {"sequence": "CCCCGGTA", "PBM E-score": 0.334}, {"sequence": "GCGGACCA", "PBM E-score": 0.31}, {"sequence": "AGGGTGAT", "PBM E-score": -0.15}, {"sequence": "AAGGGGGA", "PBM E-score": -0.179}, {"sequence": "AGGGATTA", "PBM E-score": -0.136}, {"sequence": "GAGGCGGC", "PBM E-score": 0.0321}, {"sequence": "CTCCAAAC", "PBM E-score": -0.124}, {"sequence": "GTACCGAA", "PBM E-score": 0.0413}, {"sequence": "CTATCGTC", "PBM E-score": -0.0802}, {"sequence": "CCCGACCC", "PBM E-score": 0.167}, {"sequence": "ATGTTAGA", "PBM E-score": -0.336}, {"sequence": "ATTCCGCA", "PBM E-score": 0.196}, {"sequence": "GCTCGGAC", "PBM E-score": 0.403}, {"sequence": "CGGCCAAG", "PBM E-score": 0.195}, {"sequence": "AGTAGCAG", "PBM E-score": -0.173}, {"sequence": "CCTCCGTA", "PBM E-score": 0.246}, {"sequence": "CATAGGCG", "PBM E-score": -0.196}, {"sequence": "CCGAAACG", "PBM E-score": 0.377}, {"sequence": "GAGCGTTA", "PBM E-score": -0.121}, {"sequence": "CTATCGCC", "PBM E-score": 0.102}, {"sequence": "CTCTACAA", "PBM E-score": -0.178}, {"sequence": "AAAATCCG", "PBM E-score": 0.437}, {"sequence": "CAGTAGGC", "PBM E-score": -0.174}, {"sequence": "GACTCGGC", "PBM E-score": 0.186}, {"sequence": "ATTCGGAC", "PBM E-score": 0.382}, {"sequence": "ACGCCGCA", "PBM E-score": 0.18}, {"sequence": "CCCCCAAG", "PBM E-score": -0.195}, {"sequence": "GTACGGAC", "PBM E-score": 0.26}, {"sequence": "CGGCCGGC", "PBM E-score": 0.422}, {"sequence": "CATGAGGA", "PBM E-score": -0.0511}, {"sequence": "AAGCCCGG", "PBM E-score": 0.407}, {"sequence": "AGTTCCGC", "PBM E-score": 0.278}, {"sequence": "CTTCGGAA", "PBM E-score": 0.403}, {"sequence": "AGGCCGTA", "PBM E-score": 0.0497}, {"sequence": "AACAAATC", "PBM E-score": -0.00416}, {"sequence": "ATTTCGGG", "PBM E-score": 0.29}, {"sequence": "ATGATCCC", "PBM E-score": 0.0807}, {"sequence": "ATCAGTAG", "PBM E-score": -0.276}, {"sequence": "CACCGGTA", "PBM E-score": 0.376}, {"sequence": "AGTCTTCC", "PBM E-score": -0.0885}, {"sequence": "CCGGCCGA", "PBM E-score": 0.453}, {"sequence": "GGGAGTTA", "PBM E-score": 0.247}, {"sequence": "AAAGTAAG", "PBM E-score": -0.163}, {"sequence": "ACTGTACG", "PBM E-score": -0.167}, {"sequence": "AAAAGCCC", "PBM E-score": 0.138}, {"sequence": "ATCTAAGC", "PBM E-score": -0.0574}, {"sequence": "ACGTCCGG", "PBM E-score": 0.411}, {"sequence": "CGGAAATC", "PBM E-score": 0.352}, {"sequence": "CGGAGGAA", "PBM E-score": 0.375}, {"sequence": "AGCCCGGC", "PBM E-score": 0.272}, {"sequence": "AAATCCCG", "PBM E-score": 0.379}, {"sequence": "CCTCCGCA", "PBM E-score": 0.173}, {"sequence": "ATCCGGCG", "PBM E-score": 0.355}, {"sequence": "GGCCGACA", "PBM E-score": 0.383}, {"sequence": "CGTTCCAG", "PBM E-score": -0.157}, {"sequence": "AAATTCCC", "PBM E-score": 0.145}, {"sequence": "AATTGGAC", "PBM E-score": 0.0155}, {"sequence": "CCGGAATC", "PBM E-score": 0.416}, {"sequence": "ATTCTCCC", "PBM E-score": 0.0268}]}]}
